The panel holds about 83,000 compounds, 20% with a hit somewhere; the sample as a whole holds those more often.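 48-hour exposure, single concentration, 96-well plates; percent growth endpoint where 0 means no net growth. Active: below 10.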 Values without a mark were called inactive. Calls of active or inactive are those of the source.

Data on 26 molecules can be found in PubChem BioAssay (NCI).

In this assay the test system is MDA-MB-468 breast. The assay is described as follows: NCI-60 one-dose screen, 48 h (100 = growth as untreated, 0 = no growth, -100 = all killed). Particulars: 10 µM unless noted.
As to `Cc1ccc(-c2nc3nc(-c4ccc(F)cc4)nc(N4CCCNCC4)c3o2)cc1`, the growth is -75.5% (active). Next, `CC(=O)c1sc(-c2ccccc2)cc1N`: 91.7%; `CN1CCN(C2=Nc3ccccc3Oc3ccc(Cl)cc32)CC1`: 100%. In the case of `CC(=O)/C(=C/c1ccc(Cl)cc1)C(=O)c1ccccc1`, the growth was 96.9%. As for `CCCOC(=O)n1cccc1`, the figure is 106%; as for `CNC1(C#N)CCN(Cc2ccccc2)CC1`, 85.6%; as for `COc1cccc(-c2nc3sccn3c2-c2ccnc(NCCNS(=O)(=O)c3c(Cl)cccc3Cl)c2)c1`, 56.8%. As for `C=CCN1C(=O)c2cccc3c(-c4ccc5c(c4)ncn5C4CCCCC4)ccc(c23)C1=O`, the figure is 34.6%; as for `CC(=O)c1ccc(NC(=O)COc2ccc(C3SCC(=O)N3c3ccc(Br)cc3)cc2)cc1` (stereo unspecified), 92%; as for `O=C(NC1CCCCC1)c1ccc(Nc2ncnc3c2cnn3-c2ccccc2)cc1`, 76.1%. Next, `N#CC1=C2NCCCNc3oc(nc3C#N)Cc3ccccc3CC(=N1)O2`: 75.1%; `O=C(Cc1ccc(/C=C/C(=O)c2ncc[nH]2)cc1)Nc1ccc(Br)cc1`: 19.6%; `CCOC(=O)c1cc(C(=O)c2cc(OC)c(OC)c(OC)c2)n2c1ccc1ccccc12`: 1.54% (active).

Regarding `COc1ccc(C(C)=C(c2ccc(OCCN(C)C)cc2)c2ccc(OCCN(C)C)cc2)cc1`, the growth is -76.9% (active).

Take `CNCCCn1c2c(c3ccc(F)cc3c1=O)C(=O)c1cc(OC)cnc1-2`: the growth was -47.6% (active). As for `COc1ccc(-c2ccc(-c3ccc(C(=N)N)cn3)s2)cc1Cl`, the figure is -68.5% (active); as for `CC(O)CN(CCO)CCN(CCO)CC(C)O` (stereo unspecified), 94.8%. As for `Nc1ccc2c(c1)C(=O)C(=O)c1c-2nc2ccccn12`, the figure is -38.2% (active); as for `COc1cc(-c2nc3occn3c2-c2ccnc(NCCCNS(=O)(=O)c3ccc(O)cc3)n2)ccc1F`, 91.4%; as for `COc1cccc(COc2ccc(/C=C3/C(=O)Nc4cc(Cl)ccc43)cc2)c1`, 85.1%.

`CN1CCN(CCCNC(=O)c2c3c(n4ccccc24)C(=O)c2ncccc2C3=O)CC1`: the growth is -59.9% (active). For `COC(=O)c1ccc2[nH]c(O)c(C(=Nc3ccc(N(C)C(=O)CN4CCN(C)CC4)cc3)c3ccc4c(c3)OCO4)c2c1`, the growth was 38.3%. With `COc1ccc(OC)c2c1C(=O)CC2C` (stereo unspecified), the growth was 99.6%. As for `C=C1C(=O)O[C@H]2[C@H]1CC/C(COC(=O)NCCc1c[nH]c3ccc(OC)cc13)=C\CC[C@@]1(C)O[C@@H]21`, the figure is -44.9% (active); as for `O=C1Cc2cc(CCN3CCN(c4nsc5ccccc45)CC3)c(Cl)cc2N1`, 49.1%.

Take `O=C1Nc2ccccc2/C1=C\c1nc(C2CCN(S(=O)(=O)c3ccc(F)cc3)CC2)n2ccccc12`: the growth was 70.6%.
